# The full list was thinned out, with hits kept by preference.
# VDR inhibitor: blocks the human vitamin D receptor | 400,000 tested, 0.93% active | P11473 | VDR-SRC2-3 peptide fluorescence polarization, 2 h | Potency, µM, for inactives: max response, negative = inhibition, most hits filed as inhibitors; further: on the % scale 0 is the no-effect control and ±100 the full control effect
# Target sequence (P11473 whole entry, looked up): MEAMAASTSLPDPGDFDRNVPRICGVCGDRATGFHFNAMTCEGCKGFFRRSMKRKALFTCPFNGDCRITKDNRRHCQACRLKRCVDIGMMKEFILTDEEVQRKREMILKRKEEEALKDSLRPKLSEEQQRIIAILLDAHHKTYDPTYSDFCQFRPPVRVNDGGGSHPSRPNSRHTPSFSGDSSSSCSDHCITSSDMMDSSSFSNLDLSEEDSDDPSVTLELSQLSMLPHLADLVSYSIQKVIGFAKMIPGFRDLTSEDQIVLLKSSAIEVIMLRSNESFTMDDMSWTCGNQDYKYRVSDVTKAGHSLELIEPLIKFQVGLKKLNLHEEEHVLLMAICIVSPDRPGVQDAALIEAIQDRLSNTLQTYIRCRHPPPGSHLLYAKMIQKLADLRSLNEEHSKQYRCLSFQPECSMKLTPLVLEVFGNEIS
#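 VDR–SRC2-3 interaction, FP format. Cmpds 23 nl via pintool, brief spin, 2 h ambient incubation.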
# GRP78 ERSR act: induces the endoplasmic reticulum stress response in human glioma cells; U87-MG GRP78 promoter luciferase reporter, 16 h; Potency, µM, for inactives: top-dose activation, actives largely listed as activators; 420,000 tested, 0.02% active; AID 602332; further: series mostly up to about 76 µM; % of control where 0% means no effect; nearly all actives have a fitted effect of over 35% in size
#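 ERSR induction read as luciferase luminescence (Bright-Glo, 10 min at room temperature) in stably transfected human U87-MG glioma cells exposed to compounds for 16 h, using GRP78 as sensor.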
# Sfp inh: blocks B. subtilis Sfp PPTase activity | 310,000 tested, 3.5% active | Biochemical Sfp PPTase activity, qHTS | Q9F4F7 | Potency, µM, for inactives: largest response in the series, negative = inhibition, actives largely listed as inhibitors;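 further: the enzyme is Sfp with the accession as filed and its product quenches rhodamine fluorescence; 0% = enzyme reaction without inhibitor and -100% = no enzyme wells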
#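 With Hepes-Na pH 7.6 buffer containing 10 mM MgCl2, Sfp (15 nM) modified BHQ-2-YbbR (12.5 uM) using rhodamine-CoA (5 uM). Two reads 30 minutes apart at 525/598 nm yielded each well's rate.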
# G9a block: blocks human histone lysine methyltransferase G9a; Q96KQ7; G9a H3K9 monomethylation, AlphaScreen, 2 h; Potency, µM (titrated, usually from 102 µM), inactives show top-dose activity, negative = inhibition, hits mostly inhibitors; AID 504332; 350,000 tested, 8.8% active; further: on the % scale 0 is the no-effect control and ±100 the full control effect; nearly all actives have a fitted effect of over 75% in size
# Target sequence (Q96KQ7 913-1193 limits assumed): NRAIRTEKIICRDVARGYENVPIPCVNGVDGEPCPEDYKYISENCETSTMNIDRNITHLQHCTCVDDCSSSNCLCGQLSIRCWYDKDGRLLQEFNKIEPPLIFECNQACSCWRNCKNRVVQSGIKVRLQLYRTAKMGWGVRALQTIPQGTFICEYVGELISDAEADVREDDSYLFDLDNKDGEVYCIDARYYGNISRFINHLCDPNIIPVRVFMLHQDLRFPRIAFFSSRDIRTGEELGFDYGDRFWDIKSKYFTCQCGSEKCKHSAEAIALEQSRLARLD
#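 Methyltransferase reactions run at room temperature for 2 h (20 nM enzyme, 500 nM biotin-H3K9 peptide, 20 uM SAM) after a 15 min compound preincubation; product detected by AlphaScreen beads and anti-H3K9me1 antibody.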
# ALOX12 inh: inhibitors of human 12S-lipoxygenase ALOX12; P18054; Potency, µM (doses to about 108 µM), inactives show at the highest dose activity change, negative = inhibition, usual class: inhibitors; 580,000 tested, 1.1% active; purified 12hLO, xylenol orange hydroperoxide absorbance; further: on the % scale 0 is the no-effect control and ±100 the full control effect
#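 Purified human 12hLO at 150 nM in 25 mM Hepes, 0.01% Triton X-100, pH 7.0, preincubated 15 min at room temperature with compound. Reaction started with 40 uM arachidonic acid, 30 min at room temperature. Hydroperoxide measured by Fe-xylenol orange, 573/405 nm absorbance ratio.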
# Active calls of the source: *; i = inactive; u = inconclusive; x = no result given; [ ] = dose if it differs, or a comment. The call rests on the fitted dose curve; in most records, active means well fitted curve in the direction sought with a large enough effect; inconclusive means small, poorly fitted or top-dose-only effect, or another doubt; inactive means no such curve, though single readings can be large; an effect the other way counts as inactive or inconclusive. Potency means the concentration at half of the fitted maximal effect.
SMILES,VDR inhibitor,GRP78 ERSR act,Sfp inh,G9a block,ALOX12 inh
COc1ccc(C2=C(C(C)=O)Sc3nnc(-c4ccc(OC)cc4)n3N2C(C)=O)cc1,x,x,x,x,-7.9%
COc1ccc(NC(=O)c2c(NCc3cccc(F)c3)sc3c2CCCC3)c(OC)c1,2.7%,-3.5%,x,10µM*,u
CC(C)c1ccc(NC(=O)Cc2nn(C)c(=O)c3ccccc23)cc1,x,x,x,x,-14.6%
COc1ccc(NC(=S)Nc2ccc3nsnc3c2)cc1,89.1µM*,1.3%,56.2µM*,2µM*,7.94µM*
Cc1cnc(CNc2ccnc(-c3ccc(C(=O)N(C)C)cc3)n2)cn1,9.4%,-2.4%,-7.7%,x,35.5µM*
CCCCN(C(=O)CCCSc1nc2ccccc2[nH]1)c1c(N)n(Cc2ccccc2)c(=O)[nH]c1=O,-11.6%,-3.0%,2.3%,10µM*,i
COCCNC(=S)N(C)C1(c2ccccc2Cl)CCCCC1=O (configuration not stated),-11.1%,-1.9%,-17.9%,44.7µM*,-4.8%
CCOC(=O)c1cccc(OCC(O)Cn2c(=O)c3ccccc3n3nc(C)cc23)c1 (configuration not stated),x,x,x,x,-1.4%
CCOc1ccc2oc(C(=O)N3CCN(CC(=O)Nc4ccc(C)cc4)CC3)c(C)c2c1,x,x,x,x,26.6%
S=C(c1ccc(-c2ccc(Cl)c(Cl)c2)o1)N1CCOCC1,-4.1%,4.6%,15.8µM*,u,x
CCN1CCN(CC(=O)c2ccc(OC)cc2)CC1,-14.9%,-1.8%,21.8%,44.7µM*,-2.9%
CC(C)(C)OC1NS(=O)(=O)OCC1NCOC(Cl)(Cl)Cl (configuration not stated),u,-2.5%,12.6µM*,31.6µM*,-10.8%
CCOc1ccc(Nc2nc(Cc3nnc(SCC(=O)N(CC)CC)n3C)cs2)cc1,-11.4%,-3.1%,31.6µM*,-5.9%[59 µM],u
CC(=O)c1cc(Cc2csc(C(C)=O)c2)cs1,7.7%,-1.5%,-1.5%,-0.8%[59 µM],-4.4%
CCOc1ccc(NC2=C(OC)C(=O)c3ccccc3C2=O)cc1,u,-1.6%,-23.7%,8.91µM*,2.7%
CCCNC(=O)N1CCCCCNC(=O)CC1c1ccccc1 (configuration not stated),x,x,x,x,13.0%
CCOC(=O)C(C(C)=O)C(c1ccccc1)C(C(C)=O)C(=O)OCC (configuration not stated),x,x,x,x,-1.2%
Nc1c(-c2ccccc2)nc2ncccn12,x,x,x,x,-2.4%
CC1CCN(S(=O)(=O)c2ccc3c(c2)C(Cl)(Cl)C(=O)N3)CC1,x,5.4%,x,x,39.8µM*
Cc1nc(/C=C/C(=O)N(C)Cc2cccs2)cs1,x,x,x,x,15.8%
Cn1cc(C(C(=O)O)N2CCC(Cc3ccccc3)CC2)c2ccc(C(=O)O)cc21 (configuration not stated),x,x,x,x,-4.9%
CC(=O)C(Sc1nc(C)cc(C)n1)c1ccccc1 (configuration not stated),x,x,x,x,-45.0%
CCOc1c(Br)cc(/C=C2\N=C(C)OC2=O)cc1Br,-2.8%,-0.4%,7.9%,3.4%,u
CCOc1cccc(-c2nnc3sc(-c4cc(OC)c(OC)c(OC)c4)nn23)c1,-11.5%,-3.2%,-11.8%,79.4µM*,2.5%
COc1cc(C(=O)NNC(=S)Nc2ccc(S(N)(=O)=O)cc2)cc(OC)c1OC,3.7%,-4.5%,12.6µM*,8.91µM*,u
SMILES,VDR inhibitor,GRP78 ERSR act,Sfp inh,G9a block,ALOX12 inh
O=C(Nc1ccc(Cl)c(S(=O)(=O)Nc2ccccc2Cl)c1)c1n[nH]c2ccccc12,x,x,x,x,-13.8%
COc1ccc(OC)c(CNc2sc3c(c2C(=O)Nc2cc(OC)ccc2OC)CCCC3)c1,-4.8%,-3.7%,x,11.2µM*,u
Cc1nnc(SCc2nc3sc(C(=O)O)c(C)c3c(=O)[nH]2)s1,1.6%,-3.6%,8.9%,x,0.0%
Cc1c(-n2c(O)c(C3=c4ccccc4=NC3=O)sc2=S)c(=O)n(-c2ccccc2)n1C,-18.5%,-5.0%,u,44.7µM*,-7.8%
Cc1cc(NC(=O)N(Cc2ccc(C)o2)C2CC2)no1,x,x,x,x,38.4%
COc1ccc(CN2C(=O)[C@@H]3C[C@@H](CN3C3CCCC3)Oc3ccccc32)cc1,x,x,x,x,1.7%[176 µM]
O=C(NC1CCCCC1)O[C@@H]1CO[C@H]2[C@@H]1OC[C@@H]2n1nnnc1SCc1ccco1,x,x,x,x,3.55µM*
CC(=O)c1ccc2ccccc2c1OCc1ccccc1C#N,x,x,x,x,1.0%
Cn1nnnc1SCC(=O)Nc1ccccc1Cl,1.2%,-2.5%,14.9%,4.3%,-15.0%
CN(C)c1ccc(C(CNS(=O)(=O)c2ccc([N+](=O)[O-])cc2)N2CCOCC2)cc1 (configuration not stated),19.4%,-3.6%,x,-2.9%[0.501 µM],1.7%
CCCC(=O)OCCC(C)C,x,x,x,x,-13.9%[176 µM]
COc1ccc(Cc2nc3nccc(-c4ccc(OC)c(OC)c4)n3n2)cc1,x,x,x,x,-15.5%
CCOC(=O)c1c(-c2ccc(C)o2)csc1NC(=S)NC(=O)c1ccc(F)cc1,1.3%,-3.4%,8.1%,-8.0%[59 µM],u
CC[n+]1cc(-c2ccccc2)nc(N2CCOCC2)n1,-4.0%,-2.6%,1.6%,10µM*,u
O=C(CC1C(=O)NCCN1Cc1ccccc1C(F)(F)F)NC1CCCCC1 (configuration not stated),-22.0%,-0.1%,-7.2%,39.8µM*,-13.1%
Cc1cc(=O)oc2cc(OCC(=O)NCCCn3ccnc3)c(Cl)cc12,x,x,x,x,4.4%
NS(=O)(=O)c1ccc(-c2ccc(C=C3C(=O)c4ccccc4C3=O)o2)cc1,-6.1%,-2.8%,18.3%,17.8%,3.7%
CC(C)c1onc(C(=O)NCCc2ccccc2)c1[N+](=O)[O-],-16.0%,2.5%,-4.1%,50.1µM*,-6.2%
CCn1c(C)nc2cc(C(=O)NNC(=S)Nc3ccc(F)cc3)ccc21,12.7%,3.7%,15.1%,44.7µM*,-27.7%
C/C(CCc1ccc2c(c1)OCO2)=N\N=C(/N)SC1CC(=O)N(c2ccc(Cl)cc2)C1=O (configuration not stated),-5.0%,-2.4%,56.2µM*,-26.6%[59 µM],-15.7%
CC(C)(C)C(=O)NCC12C=CC(O1)C1C(=O)N(c3ccccc3)C(=O)C12 (configuration not stated),u,-3.5%,-1.3%,1.58µM*,-6.1%
CCN(Cc1cc(=O)n2ccsc2n1)Cc1nc2cc(OC)c(OC)cc2c(=O)[nH]1,-0.1%,-5.0%,u,12.6µM*,0.9%
CCOC(=O)c1[nH]c(C)c(C(=O)Cn2cnc3ccccc3c2=O)c1C,x,x,x,x,51.2%
CC(=O)N(Cc1ccccc1)c1ccccc1C(=O)O,-8.5%,-2.7%,24.5%,17.9%,-2.8%

# From PubChem
